This note sets out measurements from PubChem BioAssay (EPA / NIEHS).

Experiment [1] has as its target Glycogen synthase kinase-3 beta (Homo sapiens) (UniProt P49841). In words: NVS_ENZ_hGSK3b: NovaScreen (NVS) Enzymatic Assay for human Glycogen Synthase Kinase-3 beta (GSK3b) (AID 2283165). In a few lines: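 Recombinant enzyme with specific fluorescent substrate, 1 h, product separated by electrophoretic mobility shift. Primary duplicate screen at 25 uM; actives (e.g. 30% inhibition) followed in singleton concentration-response to 50 uM. Signal loss fitted versus DMSO.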

Experiment [2] concerns the target human MET Proto-Oncogene, Receptor Tyrosine Kinase (MET), MET (gene 4233) (UniProt P08581). As to the kind of experiment: NVS_ENZ_hMet: NovaScreen (NVS) Enzymatic Assay for human MET Proto-Oncogene, Receptor Tyrosine Kinase (MET) (AID 2283180). The procedure, abridged: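 Cell-free MET kinase assay using recombinant protein and fluorescent substrate, with mobility-shift separation; read 1 h after dosing. Primary duplicate at 25 uM; actives in singleton concentration-response to 50 uM maximum. Signal loss versus DMSO.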

In experiment [3] the target is human Janus Kinase 2 (Jak2), JAK2 (gene 3717) (UniProt O60674). As to the kind of experiment: NVS_ENZ_hJak2: NovaScreen (NVS) Enzymatic Assay for human Janus Kinase 2 (Jak2) (AID 2283169). The procedure, abridged: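 Cell-free recombinant human JAK2 enzyme activity assay, fluorescence/electrophoretic mobility shift read 1 h after dosing. Screened in duplicate at 25 uM, then concentration-response up to 50 uM; activity as signal loss relative to DMSO.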

In experiment [4] the target is human c-Jun N-terminal Kinases (JNK2), MAPK9 (gene 5601) (UniProt P45984). As to the kind of experiment: NVS_ENZ_hJNK2: NovaScreen (NVS) Enzymatic Assay for human c-Jun N-terminal Kinases (JNK2) (AID 2283171). In a few lines:
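Cell-free recombinant human JNK2 activity assay; fluorescent substrate and product separated by electrophoretic mobility shift, read 1 h after dosing. Primary duplicate screen at 25 uM; actives run in concentration-response up to 50 uM, relative to DMSO.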

Experiment [5] addresses Mitogen-activated protein kinase 3 (Homo sapiens) (UniProt P27361). As to the kind of experiment: NVS_ENZ_hMAPK3: NovaScreen (NVS) Enzymatic Assay for human Mitogen-Activated Protein Kinase 3 (MAPK 3) (AID 2283177). In a few lines: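 Cell-free enzymatic assay with recombinant protein and specific substrate; fluorescence and electrophoretic mobility shift read-out 1 h after dosing. Primary screen duplicate at 25 uM; actives then run in concentration-response up to 50 uM, loss of signal versus DMSO.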

In experiment [6] the target is human MAP Kinase-Activated Protein Kinase 2 (MAPKAPK2), MAPKAPK2 (gene 9261) (UniProt P49137). In words: NVS_ENZ_hMAPKAPK2: NovaScreen (NVS) Enzymatic Assay for human MAP Kinase-Activated Protein Kinase 2 (MAPKAPK2) (AID 2283178). In a few lines: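 Cell-free recombinant human MAPKAPK2 activity measured by fluorescence with electrophoretic mobility shift separation of substrate and product, 1 hr after dosing. Loss of signal versus DMSO; primary screen at 25 uM, concentration-response up to 50 uM.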

Experiment [7] deals with human Matrix Metalloproteinase-2 (MMP2), MMP2 (gene 4313) (UniProt P08253). As to the kind of experiment: NVS_ENZ_hMMP2: NovaScreen (NVS) Enzymatic Assay for human Matrix Metalloproteinase-2 (MMP2) (AID 2283184). The procedure, abridged: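 Cell-free recombinant MMP2 activity with a fluorescent substrate, read 1 h after dosing. Primary screen in duplicate at 25 uM; actives then run in concentration series; loss of signal fitted versus DMSO.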

Experiment [8] has as its target human Matrix Metalloproteinase-9 (MMP9), MMP9 (gene 4318) (UniProt P14780). In words: NVS_ENZ_hMMP9: NovaScreen (NVS) Enzymatic Assay for human Matrix Metalloproteinase-9 (MMP9) (AID 2283190).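 Note: cell-free recombinant MMP9 protease activity read by fluorescent substrate signal; active means inhibition seen as loss of fluorescence signal versus DMSO.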 In a few lines: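 Screening concentration 25 uM, duplicate wells, then dose series for confirmation. Cell-free enzymatic reaction measured by fluorescence intensity 1 h post-dosing; decreased signal versus DMSO taken as activity.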

For experiment [9], the target named is human Phosphodiesterase 5 (PDE5), PDE5A (gene 8654) (UniProt O76074). In words: NVS_ENZ_hPDE5: NovaScreen (NVS) Enzymatic Assay for human Phosphodiesterase 5 (PDE5) (AID 2283194). The procedure, abridged: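 Recombinant human PDE5 with specific substrate, read 1 h after dosing by fluorescence with electrophoretic mobility-shift separation of substrate and product. Initial single-concentration duplicate screen at 25 uM, actives followed in concentration series; loss of activity versus DMSO.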

In experiment [10] the target is human Mitogen-Activated Protein Kinase 1 (MAPK 1), MAPK1 (gene 5594) (UniProt P28482). As to the kind of experiment: NVS_ENZ_hMAPK1: NovaScreen (NVS) Enzymatic Assay for human Mitogen-Activated Protein Kinase 1 (MAPK 1) (AID 2283175). The procedure, abridged: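 Cell-free recombinant human MAPK1 enzymatic assay, fluorescence/electrophoretic mobility shift read at 1 h; loss of signal vs DMSO. Primary screen in duplicate at 25 uM; actives (e.g. ≥30% inhibition) run as concentration-response up to 50 uM.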

In experiment [11] the target is human Phosphodiesterase 4A1 (PDE4A1), PDE4A (gene 5141) (UniProt P27815). In words: NVS_ENZ_hPDE4A1: NovaScreen (NVS) Enzymatic Assay for human Phosphodiesterase 4A1 (PDE4A1) (AID 2283191). The procedure, abridged:
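Cell-free recombinant human PDE4A1 with fluorescent substrate; product separated by electrophoretic mobility shift, 1 h. Screened at 25 uM, then up to 50 uM in concentration-response; loss of signal fitted against DMSO.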

For experiment [12], the target named is human IkappaB Kinase alpha (IKKa), CHUK (gene 1147) (UniProt O15111). As to the kind of experiment: NVS_ENZ_hIKKa: NovaScreen (NVS) Enzymatic Assay for human IkappaB Kinase alpha (IKKa) (AID 2283167). The procedure, abridged: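 Cell-free recombinant human IKKa with fluorescent substrate, product separated by electrophoretic mobility shift; read 1 hour after dosing. Primary screen duplicate at 25 uM, actives then concentration-response up to 50 uM; loss of signal relative to DMSO.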

In experiment [13] the target is human Matrix Metalloproteinase-7 (MMP7), MMP7 (gene 4316) (UniProt P09237). As to the kind of experiment: NVS_ENZ_hMMP7: NovaScreen (NVS) Enzymatic Assay for human Matrix Metalloproteinase-7 (MMP7) (AID 2283183). The procedure, abridged: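 Cell-free fluorescence enzymatic assay read 1 h after compound addition, activity loss analyzed against DMSO. Primary duplicate testing at 25 uM; compounds meeting threshold rerun in singleton concentration-response up to 50 uM.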

The target in experiment [14] is Collagenase 3 (Homo sapiens) (UniProt P45452). As to the kind of experiment: NVS_ENZ_hMMP13: NovaScreen (NVS) Enzymatic Assay for human Matrix Metalloproteinase-13 (MMP13) (AID 2283182). The procedure, abridged: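 Recombinant MMP13 cleaving fluorescent substrate, cell-free, measured 1 h after dosing. Primary duplicate screen at 25 uM; actives tested in concentration-response up to 50 uM; loss of signal relative to DMSO.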

Experiment [15] deals with human Matrix Metalloproteinase-3 (MMP3), MMP3 (gene 4314) (UniProt P08254). As to the kind of experiment: NVS_ENZ_hMMP3: NovaScreen (NVS) Enzymatic Assay for human Matrix Metalloproteinase-3 (MMP3) (AID 2283185). The procedure, abridged: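 Cell-free recombinant human MMP3 activity, fluorescence intensity read 1 h after dosing. Primary screen duplicate at 25 uM, actives retested in concentration series; loss of signal vs DMSO baseline.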

The target in experiment [16] is human Mitogen- and Stress-activated Protein Kinase-1 (Msk1), RPS6KA5 (gene 9252) (UniProt O75582). In words: NVS_ENZ_hMsk1: NovaScreen (NVS) Enzymatic Assay for human Mitogen- and Stress-activated Protein Kinase-1 (Msk1) (AID 2283187). In a few lines: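 Recombinant kinase with fluorescent substrate; product separated by electrophoretic mobility shift, read 1 h after dosing. Screened in duplicate at 25 uM; hits (e.g. ≥30% inhibition) tested in concentration–response up to 50 uM. DMSO baseline.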

Experiment [17] addresses human NIMA (Never In Mitosis Gene A)-Related Kinase 2 (NEK2), NEK2 (gene 4751) (UniProt P51955). As to the kind of experiment: NVS_ENZ_hNEK2: NovaScreen (NVS) Enzymatic Assay for human NIMA (Never In Mitosis Gene A)-Related Kinase 2 (NEK2) (AID 2283188). In a few lines:
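Cell-free NEK2 enzyme activity after 1 h exposure, read by fluorescence with electrophoretic mobility shift separating substrate and product. Primary screen in duplicate at 25 uM; actives then run as concentration series. Loss of signal versus DMSO scored.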

Experiment [18] concerns the target human p21 Activated Kinase 4 (PAK4), PAK4 (gene 10298) (UniProt O96013). In words: NVS_ENZ_hPAK4: NovaScreen (NVS) Enzymatic Assay for human p21 Activated Kinase 4 (PAK4) (AID 2283189). In a few lines: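 Cell-free recombinant human PAK4 activity assay; fluorescent substrate and product separated by electrophoretic mobility shift, read 1 h after dosing. Initially tested in duplicate at 25 uM, relative to DMSO baseline.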

Inconclusive results are not listed. Active and inactive are the calls of the source. Rule for the calls: active = hit-call score of the fitted dose curve at least 0.9, where 1 is the maximum; inconclusive = response in the unintended direction; inactive = score below 0.9.

Chain of Glycogen synthase kinase-3 beta (Homo sapiens) (P49841 whole entry, looked up): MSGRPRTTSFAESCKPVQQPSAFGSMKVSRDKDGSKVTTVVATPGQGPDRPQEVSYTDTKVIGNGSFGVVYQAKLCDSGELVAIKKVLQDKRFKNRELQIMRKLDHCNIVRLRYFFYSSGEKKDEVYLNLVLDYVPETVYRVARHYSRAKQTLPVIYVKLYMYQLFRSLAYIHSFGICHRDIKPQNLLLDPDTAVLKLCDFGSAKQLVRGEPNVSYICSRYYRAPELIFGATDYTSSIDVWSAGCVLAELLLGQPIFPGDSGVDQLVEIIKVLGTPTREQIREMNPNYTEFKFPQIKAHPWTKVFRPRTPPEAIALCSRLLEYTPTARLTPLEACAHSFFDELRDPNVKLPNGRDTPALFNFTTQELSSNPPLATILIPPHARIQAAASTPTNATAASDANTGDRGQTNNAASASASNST
Chain of human Matrix Metalloproteinase-7 (MMP7), MMP7 (gene 4316) (P09237 whole entry, looked up): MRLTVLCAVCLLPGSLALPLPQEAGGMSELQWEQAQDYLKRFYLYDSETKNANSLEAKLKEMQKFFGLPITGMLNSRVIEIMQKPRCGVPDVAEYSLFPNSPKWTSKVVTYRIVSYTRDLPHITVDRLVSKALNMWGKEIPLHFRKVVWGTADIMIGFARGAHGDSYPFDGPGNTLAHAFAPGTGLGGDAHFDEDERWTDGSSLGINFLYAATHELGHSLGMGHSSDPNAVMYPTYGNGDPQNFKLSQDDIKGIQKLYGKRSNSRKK
Chain of Mitogen-activated protein kinase 3 (Homo sapiens) (P27361 whole entry, looked up): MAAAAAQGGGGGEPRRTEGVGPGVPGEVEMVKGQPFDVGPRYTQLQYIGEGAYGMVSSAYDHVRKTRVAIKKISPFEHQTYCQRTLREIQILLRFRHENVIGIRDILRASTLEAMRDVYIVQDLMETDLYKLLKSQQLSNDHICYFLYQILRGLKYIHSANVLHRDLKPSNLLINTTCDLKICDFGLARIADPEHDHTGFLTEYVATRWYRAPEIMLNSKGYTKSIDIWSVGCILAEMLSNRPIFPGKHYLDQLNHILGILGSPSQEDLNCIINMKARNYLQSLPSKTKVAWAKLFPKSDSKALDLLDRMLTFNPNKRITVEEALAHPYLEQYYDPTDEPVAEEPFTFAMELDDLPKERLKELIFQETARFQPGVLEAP
Chain of human MAP Kinase-Activated Protein Kinase 2 (MAPKAPK2), MAPKAPK2 (gene 9261) (P49137 whole entry, looked up): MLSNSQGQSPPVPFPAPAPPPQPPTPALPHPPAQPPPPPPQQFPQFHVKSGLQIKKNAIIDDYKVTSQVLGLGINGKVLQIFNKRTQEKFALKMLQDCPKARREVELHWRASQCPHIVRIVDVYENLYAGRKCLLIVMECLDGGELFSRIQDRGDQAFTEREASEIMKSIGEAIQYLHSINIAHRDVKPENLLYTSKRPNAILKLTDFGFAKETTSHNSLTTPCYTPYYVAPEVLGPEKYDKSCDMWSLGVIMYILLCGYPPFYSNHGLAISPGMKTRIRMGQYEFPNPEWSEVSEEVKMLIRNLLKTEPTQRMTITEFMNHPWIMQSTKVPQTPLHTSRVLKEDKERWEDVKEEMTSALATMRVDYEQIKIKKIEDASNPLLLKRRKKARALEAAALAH
Chain of human Mitogen-Activated Protein Kinase 1 (MAPK 1), MAPK1 (gene 5594) (P28482 whole entry, looked up): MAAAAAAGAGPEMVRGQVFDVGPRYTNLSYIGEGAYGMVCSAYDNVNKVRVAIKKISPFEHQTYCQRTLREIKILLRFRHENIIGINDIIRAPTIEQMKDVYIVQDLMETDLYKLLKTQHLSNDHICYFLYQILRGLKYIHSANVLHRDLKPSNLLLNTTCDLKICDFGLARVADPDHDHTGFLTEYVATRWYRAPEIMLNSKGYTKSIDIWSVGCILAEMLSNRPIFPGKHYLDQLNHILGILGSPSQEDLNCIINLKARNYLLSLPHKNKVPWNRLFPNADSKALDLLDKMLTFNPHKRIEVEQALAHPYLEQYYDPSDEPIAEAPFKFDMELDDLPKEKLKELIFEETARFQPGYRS
Chain of human Matrix Metalloproteinase-3 (MMP3), MMP3 (gene 4314) (P08254 whole entry, looked up): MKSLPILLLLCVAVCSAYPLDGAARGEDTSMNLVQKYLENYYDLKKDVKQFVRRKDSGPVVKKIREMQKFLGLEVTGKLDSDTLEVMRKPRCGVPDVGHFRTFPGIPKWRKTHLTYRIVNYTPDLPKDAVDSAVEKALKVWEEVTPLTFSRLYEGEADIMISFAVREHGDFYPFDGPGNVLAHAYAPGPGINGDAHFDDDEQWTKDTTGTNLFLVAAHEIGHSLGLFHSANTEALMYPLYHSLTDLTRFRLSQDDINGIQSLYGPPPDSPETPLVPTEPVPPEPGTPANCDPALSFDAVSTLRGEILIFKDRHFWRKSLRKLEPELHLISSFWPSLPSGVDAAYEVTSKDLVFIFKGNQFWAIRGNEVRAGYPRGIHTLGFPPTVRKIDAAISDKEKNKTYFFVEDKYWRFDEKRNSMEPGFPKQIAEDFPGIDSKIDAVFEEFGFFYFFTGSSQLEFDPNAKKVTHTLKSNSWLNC
Chain of human Matrix Metalloproteinase-2 (MMP2), MMP2 (gene 4313) (P08253 whole entry, looked up): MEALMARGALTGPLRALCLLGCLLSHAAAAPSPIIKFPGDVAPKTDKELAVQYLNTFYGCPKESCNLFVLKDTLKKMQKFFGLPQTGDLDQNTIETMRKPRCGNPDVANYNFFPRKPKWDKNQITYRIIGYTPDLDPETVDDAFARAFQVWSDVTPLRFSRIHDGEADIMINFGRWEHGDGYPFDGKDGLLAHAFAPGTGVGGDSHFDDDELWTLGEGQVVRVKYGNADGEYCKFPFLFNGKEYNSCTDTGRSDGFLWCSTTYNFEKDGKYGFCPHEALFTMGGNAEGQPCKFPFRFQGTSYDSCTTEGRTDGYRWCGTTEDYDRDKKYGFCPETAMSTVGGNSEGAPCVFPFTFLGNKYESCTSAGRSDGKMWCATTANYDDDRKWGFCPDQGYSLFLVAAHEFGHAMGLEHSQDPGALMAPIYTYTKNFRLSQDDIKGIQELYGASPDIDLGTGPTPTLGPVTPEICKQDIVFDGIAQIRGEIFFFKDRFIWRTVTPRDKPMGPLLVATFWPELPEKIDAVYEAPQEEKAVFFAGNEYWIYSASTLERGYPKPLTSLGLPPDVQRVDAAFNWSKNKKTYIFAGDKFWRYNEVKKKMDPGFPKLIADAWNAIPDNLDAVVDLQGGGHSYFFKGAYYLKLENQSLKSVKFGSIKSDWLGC
Chain of human Janus Kinase 2 (Jak2), JAK2 (gene 3717) (O60674 whole entry, looked up): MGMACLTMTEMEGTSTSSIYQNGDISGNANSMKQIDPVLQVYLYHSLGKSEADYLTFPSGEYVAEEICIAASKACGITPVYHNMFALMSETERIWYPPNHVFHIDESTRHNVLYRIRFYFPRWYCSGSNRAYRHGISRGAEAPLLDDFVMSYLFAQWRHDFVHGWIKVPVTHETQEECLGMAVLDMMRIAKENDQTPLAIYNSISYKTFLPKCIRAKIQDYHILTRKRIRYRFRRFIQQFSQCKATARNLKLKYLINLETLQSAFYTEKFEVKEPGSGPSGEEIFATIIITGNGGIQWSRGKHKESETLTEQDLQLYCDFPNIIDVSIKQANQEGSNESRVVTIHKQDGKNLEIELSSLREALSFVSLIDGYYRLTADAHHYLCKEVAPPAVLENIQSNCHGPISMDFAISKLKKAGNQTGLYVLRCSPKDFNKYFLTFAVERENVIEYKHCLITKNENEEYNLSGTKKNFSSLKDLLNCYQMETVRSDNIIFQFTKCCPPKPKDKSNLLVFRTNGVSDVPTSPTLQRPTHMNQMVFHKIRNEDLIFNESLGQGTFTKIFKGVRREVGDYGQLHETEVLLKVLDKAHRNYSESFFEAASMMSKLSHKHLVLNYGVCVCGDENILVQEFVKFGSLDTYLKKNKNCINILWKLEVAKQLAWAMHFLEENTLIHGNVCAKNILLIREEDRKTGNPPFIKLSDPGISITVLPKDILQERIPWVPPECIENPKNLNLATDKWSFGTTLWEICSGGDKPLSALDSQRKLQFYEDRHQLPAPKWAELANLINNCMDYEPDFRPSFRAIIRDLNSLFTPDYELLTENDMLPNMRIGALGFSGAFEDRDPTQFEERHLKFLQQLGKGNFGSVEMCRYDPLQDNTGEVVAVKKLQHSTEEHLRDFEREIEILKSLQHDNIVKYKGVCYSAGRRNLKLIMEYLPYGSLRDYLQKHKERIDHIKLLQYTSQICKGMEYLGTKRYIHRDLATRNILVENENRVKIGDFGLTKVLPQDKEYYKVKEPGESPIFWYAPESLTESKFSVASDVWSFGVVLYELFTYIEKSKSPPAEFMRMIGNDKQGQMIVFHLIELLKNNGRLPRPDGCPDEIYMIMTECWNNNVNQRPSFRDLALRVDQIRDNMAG
Chain of human Phosphodiesterase 4A1 (PDE4A1), PDE4A (gene 5141) (P27815 whole entry, looked up): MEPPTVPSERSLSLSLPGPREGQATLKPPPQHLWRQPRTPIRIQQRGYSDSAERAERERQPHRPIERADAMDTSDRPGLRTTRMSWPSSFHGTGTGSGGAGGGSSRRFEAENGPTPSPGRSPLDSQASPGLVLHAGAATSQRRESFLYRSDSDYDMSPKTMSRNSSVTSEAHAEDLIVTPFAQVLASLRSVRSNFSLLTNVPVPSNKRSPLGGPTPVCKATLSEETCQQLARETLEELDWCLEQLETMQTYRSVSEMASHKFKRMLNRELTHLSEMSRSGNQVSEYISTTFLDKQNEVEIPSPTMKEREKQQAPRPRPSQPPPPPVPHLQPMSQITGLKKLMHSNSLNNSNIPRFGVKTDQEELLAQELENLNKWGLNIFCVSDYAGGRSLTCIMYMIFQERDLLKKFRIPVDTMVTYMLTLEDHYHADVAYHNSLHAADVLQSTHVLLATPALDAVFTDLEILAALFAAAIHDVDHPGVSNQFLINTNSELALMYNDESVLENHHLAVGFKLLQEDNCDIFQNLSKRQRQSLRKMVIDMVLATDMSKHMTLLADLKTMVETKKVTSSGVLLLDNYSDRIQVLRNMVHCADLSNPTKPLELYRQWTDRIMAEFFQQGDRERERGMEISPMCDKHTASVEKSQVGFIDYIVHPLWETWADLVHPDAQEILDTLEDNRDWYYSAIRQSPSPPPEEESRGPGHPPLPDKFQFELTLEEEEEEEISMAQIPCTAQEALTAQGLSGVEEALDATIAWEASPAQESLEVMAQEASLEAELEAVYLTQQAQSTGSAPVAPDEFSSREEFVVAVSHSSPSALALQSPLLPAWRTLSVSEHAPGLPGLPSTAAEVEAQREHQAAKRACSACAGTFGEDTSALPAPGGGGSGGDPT

As for `Cc1ccccc1[N+](=O)[O-]`, the compound was called inactive in experiment [1] and in [2].
For `Cc1cc(O)ccc1Cl`, the result in [1] was inactive.
Consider `CC(C)C(=O)OCC(C)(C)C(OC(=O)C(C)C)C(C)C` (stereo not given), for which the outcome in [1], in experiment [3], in [4], in [5], in experiment [6] and in experiment [7] was inactive. Besides, the result in [8] and in experiment [9] was inactive.
As for `CCNc1nc(NC(C)C)nc(SC)n1`, the compound was classed as inactive in [10]. Moreover, the AC50 – broadly, the midpoint of the concentration-response curve, whichever way the signal moves – in experiment [11] is 2.15 µM (active); in experiment [9], 17.4 µM (active).
Consider `O=S(=O)(O)C(F)(F)C(F)(F)C(F)(F)C(F)(F)C(F)(F)C(F)(F)F`, for which the result in [12], in experiment [3], in experiment [10], in experiment [5], in [6] and in [13] was inactive. Besides, the result in experiment [11] and in experiment [9] was inactive.
As to `ClC1=C(Cl)[C@]2(Cl)[C@@H]3[C@@H](Cl)[C@H]4O[C@H]4[C@@H]3C1(Cl)C2(Cl)Cl`, the call in [5] was inactive.
On the same count and under the same terms, the entry for `Cc1cccc(C)c1N` is “inactive”.
For the compound `CCOCCOC(C)=O`, the call in experiment [6] was inactive.
As to `CCCCCCCCCC[N+](C)(C)CCCCCCCCCC`, in [14], the compound was called inactive.
Regarding `O=C(N[C@H]1CN2CCC1CC2)c1cc2ccoc2cn1`, the result in experiment [13] was inactive.
With `Oc1ccc(C(c2ccc(O)cc2)(C(F)(F)F)C(F)(F)F)cc1`, the outcome in experiment [13] was inactive.
`O=NN(c1ccccc1)c1ccccc1`: the call in experiment [7] was inactive.
`O=C(O)C(F)(F)C(F)(F)C(F)(F)C(F)(F)C(F)(F)C(F)(F)C(F)(F)C(F)(F)C(F)(F)F`: the AC50 in [15] is 12.5 µM (active).
Turning to `CO/C=C(/C(=O)OC)c1ccccc1COc1cccc(C(F)(F)F)n1`, in [15], the call was inactive.
Take `CCSC(=O)N(CC)C1CCCCC1`: in experiment [16], the compound was called inactive.
As for `c1cc2ccc3cccc4ccc(c1)c2c34`, the call in experiment [17] was inactive.
Take `CN(C)CCO`: the outcome in experiment [18] was inactive.
Consider `ClC1=C(Cl)[C@]2(Cl)[C@@H]3[C@H]4C[C@H]([C@@H]5O[C@H]45)[C@@H]3[C@@]1(Cl)C2(Cl)Cl`, for which the outcome in experiment [18] was inactive.
